High-throughput results deposited in PubChem BioAssay by National Center for Advancing Translational Sciences (NCATS).
HT1080 IDH1KD tx: HT-1080 IDH1 knockdown cell toxicity (counter line); HT-1080 IDH1 knockdown viability, ATP luminescence, 48 h; Potency, µM (highest dose often 46.1 µM), for inactives: top-dose activity, negative = toxicity, most hits filed as cytotoxic; hit rate 2% among 360,000; AID 686971;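 note: potency is the fitted concentration of half-maximal effect; 0% = DMSO wells and -100% = cell-free medium wells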
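Viability of IDH1-knockdown HT-1080 fibrosarcoma cells was assessed by CellTiter-Glo after 48 h at 37 °C with titrated compound; concentration-effect curves were classified by fit quality and response size.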
HT1080NT lethal: kills 2HG-producing HT-1080-NT fibrosarcoma cells; hit rate 1.6% among 360,000; AID 686970; HT-1080-NT fibrosarcoma viability, CellTiter-Glo ATP luminescence, 48 h; Potency, µM (series often up to 46.1 µM), for inactives: at the top dose activity, negative = less viability, actives largely listed as cytotoxic;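 note: NT is the 2HG producing partner of a matched IDH1 knockdown line; potency is the fitted concentration of half-maximal effect; 0% = DMSO-treated cells and -100% = media-only wells without cells; nearly all actives have a fitted effect of over 55% in size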
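Read-out is CellTiter-Glo luminescence after 10 minutes at room temperature, following 48 hours' compound treatment of HT-1080-NT cells (750 cells/well, RPMI, 5% FBS, 37 degrees C).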
ALOX12 inh: blocks human arachidonate 12S-lipoxygenase; purified 12hLO, xylenol orange hydroperoxide absorbance; Potency, µM (highest dose often 108 µM), for the others: at the top dose activity change, negative = inhibition, hits mostly inhibitors; hit rate 1.1% among 580,000; AID 1671190; note: potency is the fitted concentration of half-maximal effect
Target sequence (P18054 whole entry, looked up): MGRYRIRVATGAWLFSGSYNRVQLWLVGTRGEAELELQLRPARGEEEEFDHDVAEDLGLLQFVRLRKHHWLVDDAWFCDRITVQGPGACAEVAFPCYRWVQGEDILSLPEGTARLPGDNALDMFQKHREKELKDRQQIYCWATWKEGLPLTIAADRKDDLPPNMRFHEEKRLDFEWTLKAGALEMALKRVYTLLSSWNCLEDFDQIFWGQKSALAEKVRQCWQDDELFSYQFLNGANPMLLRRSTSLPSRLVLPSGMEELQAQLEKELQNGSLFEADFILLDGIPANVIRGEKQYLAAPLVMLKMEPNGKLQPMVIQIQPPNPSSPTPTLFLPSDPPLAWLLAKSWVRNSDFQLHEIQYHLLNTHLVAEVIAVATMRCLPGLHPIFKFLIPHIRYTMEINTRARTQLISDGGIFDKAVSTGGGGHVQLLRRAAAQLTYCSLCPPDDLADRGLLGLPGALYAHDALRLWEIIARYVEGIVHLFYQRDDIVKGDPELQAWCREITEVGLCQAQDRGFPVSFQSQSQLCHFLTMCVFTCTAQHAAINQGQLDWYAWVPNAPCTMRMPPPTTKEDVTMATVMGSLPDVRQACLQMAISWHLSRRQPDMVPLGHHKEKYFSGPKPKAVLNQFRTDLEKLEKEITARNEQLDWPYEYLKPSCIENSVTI
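Hydroperoxide product was detected by ferrous iron/xylenol orange as the 573 to 405 nm absorbance ratio. Arachidonic acid at 40 uM (final) was turned over for 30 min at room temperature by 150 nM human 12hLO, pH 7.0 Hepes buffer, after 15 min compound preincubation.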
IL1B secr inh: blocks inflammasome-driven IL-1 beta release. THP-1 LPS/ATP IL-1B secretion, AlphaLISA, 16 h; hits give low values. activity change, % at 57.5 µM. hit rate 4.7% among 360,000. AID 743279; in the data active = activity change below about -50%; inconclusive = mostly about -30% to -49%
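Secreted IL-1B measured by AlphaLISA bead assay after 16 h compound exposure of THP-1 cells; compounds (final up to 57.5 uM) added 1 h before LPS (250 ng/mL) and ATP (1.25 mM) stimulation; lower signal means less secretion.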
DT40 TDP1 no CPT: qHTS for Inhibitors of human tyrosyl-DNA phosphodiesterase 1 (TDP1): qHTS in cells in absence of CPT; hit rate 15% among 420,000; Potency, µM (titrated, usually from 46.2 µM), inactives show at the highest dose activity change, negative = growth inhibition, most hits filed as inhibitors; DT40 Tdp1-/- hTDP1 cells, no CPT, ATP luminescence, 48 h; note: potency is the fitted concentration of half-maximal effect; nearly all actives have a fitted effect of over 55% in size
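DT40 Tdp1-/-;hTDP1 cells, no CPT (DMSO vehicle only), 400 cells/well; compounds pin-transferred; ≥48 hr, 37 °C; CellTiter-Glo 30 min RT dark, luminescence read.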
TDP1 cell CPT: DT40-hTDP1 cell growth loss with CPT. Potency, µM (titrated, usually from 46.2 µM), without a hit: top-dose activity change, negative = growth inhibition, actives largely listed as inhibitors. chicken DT40 Tdp1-/-;hTDP1 cells + 20 nM CPT, ATP luminescence, 48 h. hit rate 12% among 420,000. AID 686979; note: potency is the fitted concentration of half-maximal effect; nearly all actives have a fitted effect of over 55% in size
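Chicken DT40 Tdp1-/- cells complemented with human TDP1, 400 cells/well, exposed to compounds plus 20 nM camptothecin for at least 48 h at 37 C; viability read as ATP content by CellTiter-Glo luminescence.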
Active calls of the source: *; i = inactive; ? = inconclusive; . = no result given; ! = not confirmed by another sample; [ ] = another dose, or the depositor's remark. Many of the other results were omitted from the sample, so hits are more common in it than they were. Unless noted, calls come from the whole dose curve; as a rule, active = well fitted curve in the direction sought with a large enough effect; inconclusive = small, poorly fitted or top-dose-only effect, or another doubt; inactive = no such curve, though single readings can be large; an effect the other way counts as inactive or inconclusive. Unless noted, % is set by controls: 0 for no effect and ±100 for the full control effect.

SMILES	HT1080 IDH1KD tx	HT1080NT lethal	ALOX12 inh	IL1B secr inh	DT40 TDP1 no CPT	TDP1 cell CPT
CCOC(=O)N1CCN(C(=O)CSCc2ccc(Cl)cc2)CC1	-15%	-8%	-3%	25	?	?
CCC(CC)C(C(=O)NCc1ccccc1)N1CCN(c2cccc(C)c2C)CC1 (configuration not stated)	5%	15%	-15%	-5	5.8µM*	6.5µM*
CN(c1ccccc1)S(=O)(=O)c1ccc(NC(=S)NC(=O)C2CC2)cc1	0%	-14%	?	-11	12µM*	?
Cc1nc2nc(C)c(CCC(=O)NC(C)c3ccc4c(c3)OCCO4)c(C)n2n1 (configuration not stated)	12%	22%	?	13	4%	1%
CCCCCC(C)NCc1sccc1C (configuration not stated)	.	.	0.45µM*	.	.	.
O=C(NC1CCCC1)c1ccc(CSc2nc3ccncc3n2Cc2cccc(F)c2)cc1	.	.	-14%	.	16µM*	?
O=C(NC[C@H]1OC[C@@H](N(Cc2ccccn2)Cc2ccccn2)[C@@H]1O)C1CCCC1	.	.	118%[176 µM]	.	.	.
CCc1ccc2c(CN3CCc4cc(OC)c(OC)cc4C3)cc(=O)oc2c1	-18%	-2%	?	0	23µM*	?
OCCN1CCN(c2nc(N3CCCCC3)nc(N3CCCCC3)n2)CC1	-24%	-2%	1%	-28	18µM*	?
COc1ccc2nc(NS(=O)(=O)c3ccc(C)cc3)c(Nc3cc(Cl)ccc3OC)nc2c1	.	.	?	.	23µM*	?
Cc1cccc(-n2nc(-c3c(C)nc4scc(CC(=O)NCCC(C)C)n4c3=O)cc2C)c1	.	.	43%	.	.	.
CC(=O)Nc1nc(-c2cccc3ccccc23)cs1	-5%	-11%	-2%	-10	?	15µM*
Cc1ncc2c(c1CNC(=O)c1ccc3c(c1)OCO3)CCN(C(=O)c1ccoc1)C2	.	.	-1%	.	-13%	2%[9.04 µM]
CN1C(=O)/C(=C/c2cccc([N+](=O)[O-])c2)C(=O)N1c1ccccc1	-8%	1%	40µM*	-19	?	?
CCCCOc1ccc(CNC(=O)Cc2ccc(NC(=O)N3CCCCc4ccccc43)cc2)cc1	.	.	-31%	.	16µM*	15µM*
c1ccc(C2c3[nH]c4ccccc4c3CCN2Cc2cccn2-c2ccccn2)nc1 (configuration not stated)	-6%	-5%	4%	1	?	?
Cc1ccc(S(=O)(=O)CCC(=O)Nc2nnc(-c3cccs3)o2)cc1	-4%	-1%	6%	-61*	16µM*	?
CC(C)(C)c1nnc([C@H]2CCN(Cc3ccco3)C2)o1	.	.	0%[176 µM]	.	.	.
COc1ccc(C(=O)NC(=S)Nc2cccc3cc(O)ccc23)cc1OC	3%	0%	10µM*	i	-3%	-23%
COc1ccc(-n2nc3c(N4CCC(C(=O)N5CCCCCC5)CC4)nnc(C)c3c2C)cc1	?	-18%	4%	-15	?	?
CCOc1ccc(OCC)c(NC(=O)Nc2ccc(F)cc2F)c1	.	.	2%	.	.	.
CCC(=O)C1=C(c2ccc(C)cc2)N(C(=O)CC)n2c(Cc3ccc(OC)cc3)nnc2S1	.	.	-5%	.	.	.
Cc1cc(C)c2oc(C(=O)N(Cc3ccc(F)cc3)C3CCS(=O)(=O)C3)cc(=O)c2c1 (configuration not stated)	-15%	-9%	-4%	-2	-20%	?
N#CC1(NC(=O)CSc2c(Cl)cccc2Cl)CCCCC1	.	.	14µM*	.	.	.
CC(C)(C)OC(=O)CNC(=O)c1nc[nH]c1C(=O)N1CCN(C(=O)OC(C)(C)C)CC1	-5%	2%	-5%	8	-1%	0%
SMILES	HT1080 IDH1KD tx	HT1080NT lethal	ALOX12 inh	IL1B secr inh	DT40 TDP1 no CPT	TDP1 cell CPT
CCCC(=O)NC(=S)Nc1ccc(S(=O)(=O)N2CCc3ccccc32)cc1	-25%	-30%	0%	-23	21µM*	?
CC(OC(=O)c1cc[n+]([O-])cc1)C(=O)c1ccc(C(C)(C)C)cc1 (configuration not stated)	.	.	-20%	.	.	.
Cc1c(C(=O)N2CCC(C)CC2)c(S(=O)(=O)Nc2ccc(OC(F)(F)F)cc2)c(C)n1C	.	.	-21%	.	16µM*	?
CC#CCOC(=O)c1c(C)nc2sc3c(c2c1N)CC[C@@H](O)C3	.	.	?	.	11µM*	-59%
Cc1cc(=O)n(CC(=O)N2CCN(c3ccccc3F)CC2)c2c1c(C)nn2C	.	.	7%	.	8.2µM*	16µM*
CC(C)Oc1ccc(CNC(=O)c2nnn3cc(-c4ccccc4)[nH]c(=O)c23)cc1	.	.	15%	.	.	.
CN(c1ccccc1)S(=O)(=O)c1ccc(Cl)c(C(=O)Nc2ccc(-c3nc4ccccc4[nH]3)cc2)c1	?	-22%	-4%	11	18µM*	18µM*
Cc1ccc(C(=O)CSc2nnnn2C2CC2)cc1C	.	.	-2%	.	.	.
CC(C)(C)c1ccc(-c2cc(C[C@H]3CNCC[C@H]3CC(=O)N3CCN(Cc4ccccc4)CC3)no2)cc1	.	.	-24%	.	.	.
Fc1ccc(Nc2nc(-c3ccccc3)no2)cc1	.	.	2%	.	.	.
NS(=O)(=O)c1ccc(NC(=O)COC(=O)c2ncc(Cl)c(Cl)c2Cl)cc1	-6%	-5%	?	-62*	-16%	-14%
CCN1C(=O)C(=O)N(Cc2coc(-c3ccc(C)cc3)n2)C1=O	.	.	4%	.	.	.
COc1ccc(S(=O)(=O)c2nnn(-c3cccc(Cl)c3)c2N)cc1	-4%	-8%	-23%	16	21µM*!	12µM*
CCOC(=O)C#CC(CCc1ccccc1)OS(N)(=O)=O (configuration not stated)	-3%	-1%	-19%	-70*	?	?
CC(C)c1nc2ccc(C(=O)NC(C)c3ccccc3)cc2o1 (configuration not stated)	.	.	3%	.	?	-26%
COc1cc2c(cc1OC)CN(Cc1cc(=O)oc3cc(C)c(Cl)cc13)CC2	16%	23%	-9%	24	?	-8%
O=C1/C(=C/c2ccccc2)CCCc2ccccc21	9%	16%	?	-19	?	-16%
COc1ccc(-n2c(COc3ccc(Cl)cc3)nnc2SCC(=O)C(C)(C)C)cc1	.	.	1%	.	.	.
O=C(CCS(=O)(=O)c1ccc(Cl)cc1)Nc1nnc(-c2ccco2)o1	-9%	-7%	9%	-81*	?	9.2µM*
